Test systems include NCI-H23 lung; NCI-H226 lung; NCI-H322M lung; HOP-62 NSCLC; NCI-H460 lung; HOP-92 NSCLC; NCI-H522 lung; A549/ATCC NSCLC; 786-0 renal; COLO 205 colon.
Common to all, as to test: NCI-60 one-dose screen, 48 h (100 = growth as untreated, 0 = no growth, -100 = all killed)
What all share (details): 10 µM unless noted

Compounds without any hit were thinned out: in the full panel of roughly 83,000, 20% have a hit.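 In brief: 96-well plates, 48 h treatment, single concentration, percent growth endpoint.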 A number with no mark means an inactive call. Calls of active or inactive are those of the source. How the source made its calls: active means growth percent below 10; inactive means the rest.

Regarding `COc1cc(/C=C/C(=O)c2ccc(-n3cc(CN4CCN(c5cc6c(cc5F)c(=O)c(C(=O)O)cn6C5CC5)CC4)nn3)cc2)ccc1O`, the growth was 91.4% with NCI-H23 lung; 82.1% with NCI-H226 lung; 80.2% in the assay with NCI-H322M lung; 67.7% with HOP-62 NSCLC; 66.7% in the assay with NCI-H460 lung; 79.3% with HOP-92 NSCLC. Besides, the growth in the assay with NCI-H522 lung was 83.9%; in the assay with A549/ATCC NSCLC, 71.6%; in the assay on 786-0 renal, 53.9%; in the assay with COLO 205 colon, 106%.
As for `COC(=O)c1ccc(NC(=O)Nc2ccc(C(=O)OC)cc2)cc1`, the growth in the assay on NCI-H23 lung is 113%; with NCI-H226 lung, 99%; in the assay on NCI-H322M lung, 104%; in the assay with HOP-62 NSCLC, 106%; with NCI-H460 lung, 110%; in the assay on HOP-92 NSCLC it was 85.7%. In addition, the growth with NCI-H522 lung is 51.2%; in the assay with A549/ATCC NSCLC it was 94.7%; in the assay on 786-0 renal, 105%; in the assay on COLO 205 colon, 104%.
Turning to `Cc1nc2c(=O)nc3s/c(=C\c4ccco4)c(=O)n3c2nc1C`, the growth in the assay with NCI-H23 lung was 96.8%; in the assay on NCI-H226 lung it was 97%; in the assay on NCI-H322M lung it was 93.5%; in the assay with HOP-62 NSCLC it was 94.8%; with NCI-H460 lung it was 101%; with HOP-92 NSCLC, 85.8%. Besides, the growth in the assay on NCI-H522 lung is 85.1%; with A549/ATCC NSCLC it was 81.2%; in the assay with 786-0 renal, 97.1%; in the assay on COLO 205 colon, 116%.
For `Fc1ccc(Cn2cc(CSc3nc4ccccc4o3)nn2)cc1`, the growth in the assay on NCI-H23 lung is 106%; with NCI-H226 lung, 92.8%; in the assay on NCI-H322M lung, 91.9%; in the assay on HOP-62 NSCLC, 87.5%; in the assay on NCI-H460 lung, 110%; in the assay on HOP-92 NSCLC it was 113%. For the same molecule, the growth with NCI-H522 lung is 83.4%; in the assay on A549/ATCC NSCLC it was 103%; with 786-0 renal, 91.1%; in the assay with COLO 205 colon it was 114%.
Consider `COc1cccc(/C=N/NC(=O)c2ccccc2N2CCCC2)c1O`, for which the growth in the assay on NCI-H23 lung was 53.3%; with NCI-H226 lung it was 71.7%; with NCI-H322M lung it was 49.6%; with HOP-62 NSCLC, 46.9%; in the assay on NCI-H460 lung, 20.9%; in the assay with HOP-92 NSCLC, 47.6%. Besides, the growth in the assay on NCI-H522 lung was -34.1% (active); in the assay on A549/ATCC NSCLC it was 70.5%; in the assay on 786-0 renal, 53.4%; in the assay with COLO 205 colon, 54.3%.
On to `C#CCO[C@H]1CC(CC#C)(CC#C)C(=O)[C@@H]2[C@H]1[C@H]1C[C@@H]3[C@@]4(C)CCC[C@@](C)(C(=O)OC)[C@@H]4CC[C@@]23C=C1C(C)C`, for which the growth in the assay on NCI-H23 lung is 73.2%; in the assay on NCI-H226 lung, 88.3%; with NCI-H322M lung, 104%; in the assay on HOP-62 NSCLC it was 98.7%; with NCI-H460 lung, 97.8%; in the assay with HOP-92 NSCLC, 13.6%. In addition, the growth was -77% (active) in the assay on NCI-H522 lung, 89.4% in the assay with A549/ATCC NSCLC, 41.4% with 786-0 renal and 86.8% in the assay on COLO 205 colon.
`N#Cc1cccc(C2C3=C(COC3=O)N(CCO)c3cc4c(cc32)OCO4)c1` (stereo not given): the growth with NCI-H23 lung is 44%; in the assay on NCI-H226 lung it was 74.9%; in the assay with NCI-H322M lung, 49.3%; in the assay on HOP-62 NSCLC, 32.2%; in the assay on NCI-H460 lung it was 14.8%; in the assay with HOP-92 NSCLC, 42.4%. Besides, the growth in the assay on NCI-H522 lung was 17%; with A549/ATCC NSCLC, 39.5%; with 786-0 renal, 24.9%; in the assay with COLO 205 colon, 8.4% (active).
With `S=c1nc2oc(-c3ccccc3)c(-c3ccccc3)c2c(/N=C\c2ccco2)[nH]1`, the growth in the assay with NCI-H23 lung was 88.2%; with NCI-H226 lung, 102%; with NCI-H322M lung, 105%; with HOP-62 NSCLC it was 82.5%; in the assay with NCI-H460 lung, 115%; in the assay on HOP-92 NSCLC, 92.4%. Further, the growth in the assay with NCI-H522 lung is 86.1%; in the assay with A549/ATCC NSCLC it was 95.3%; in the assay with 786-0 renal, 97%; with COLO 205 colon, 120%.
As to `CCNC(=O)Oc1ccc(/C(=C(/CC)Cc2ccccc2)c2ccc(OCCN3CCCC3)cc2)cc1`, the growth in the assay on NCI-H23 lung was 101%; in the assay with NCI-H226 lung it was 99.4%; in the assay on NCI-H322M lung it was 91%; in the assay with HOP-62 NSCLC, 83.2%; with NCI-H460 lung, 94.1%; with HOP-92 NSCLC, 62.1%. Further, the growth was 100% with NCI-H522 lung, 98.4% in the assay on A549/ATCC NSCLC, 91.2% in the assay on 786-0 renal and 102% in the assay on COLO 205 colon.
As to `O=C(Cc1ccccc1)Nc1cccc(N=Cc2ccccc2O)c1`, the growth in the assay on NCI-H23 lung is 107%; in the assay with NCI-H226 lung, 104%; with NCI-H322M lung it was 108%; in the assay with HOP-62 NSCLC, 115%; with NCI-H460 lung, 107%; with HOP-92 NSCLC it was 88.1%. Moreover, the growth with NCI-H522 lung was 91.1%; in the assay on A549/ATCC NSCLC, 99.3%; in the assay with 786-0 renal it was 104%; in the assay with COLO 205 colon it was 111%.
`N#Cc1c(-c2ccccc2)nc(SCC(O)CN2CCOCC2)nc1N1CCOCC1` (stereo not given): the growth with NCI-H23 lung was 81.7%; in the assay on NCI-H226 lung, 80%; in the assay with NCI-H322M lung, 52.3%; in the assay with HOP-62 NSCLC it was 48%; in the assay with NCI-H460 lung, 34%; with HOP-92 NSCLC, 30.7%. The growth in the assay on NCI-H522 lung is 63.3%; in the assay with A549/ATCC NSCLC, 80.3%; with 786-0 renal, 38.1%; with COLO 205 colon it was 81.1%.
Turning to `Cc1ccnc(Nc2ccc([N+](=O)[O-])c(NCCN3CCOCC3)n2)c1`, the growth in the assay on NCI-H23 lung is 42%; with NCI-H226 lung it was 24.5%; with NCI-H322M lung, 50.2%; in the assay with HOP-62 NSCLC, 40.8%; in the assay on NCI-H460 lung, 6.8% (active); in the assay on HOP-92 NSCLC, 138%. The growth in the assay with NCI-H522 lung was 20.9%; in the assay on A549/ATCC NSCLC, 19.6%; in the assay with 786-0 renal, 24.8%; with COLO 205 colon, -45.4% (active).
On to `O=C(Nc1ccccc1N1CCCC1=O)c1oc2ccc(F)cc2c1-c1cnn(-c2ccccc2)c1`, for which the growth was 61.9% [50 µM] in the assay with NCI-H23 lung; 39.4% [50 µM] with NCI-H226 lung; 63% [50 µM] in the assay with NCI-H322M lung; 55.1% [50 µM] in the assay on HOP-62 NSCLC; 28.1% [50 µM] with NCI-H460 lung; 29.1% [50 µM] with HOP-92 NSCLC. For the same molecule, the growth in the assay with NCI-H522 lung was 12.7% [50 µM]; in the assay on A549/ATCC NSCLC it was 37.5% [50 µM]; with 786-0 renal, 21.3% [50 µM]; in the assay with COLO 205 colon, 47% [50 µM].

(Values after PubChem BioAssay (NCI).)
